# Experimental data as given in PubChem BioAssay (NCATS).
# Records with an inconclusive call do not appear. A call without a number means that no potency is given here. Calls of active or inactive are those of the source. The call rests on the fitted dose curve; in most records, active means well fitted inhibition curve with a large enough effect; inconclusive means small, poorly fitted or top-dose-only effect; inactive means flat fitted curve, though single readings scatter. Peptide text beside a SMILES is read from it.
# Key:
# Test in all cases: qHTS profiling for inhibitors of Plasmodium falciparum proliferation (AID 504749); further: nearly all actives have a fitted effect of over 60% in size
# Settings in all cases: P. falciparum in erythrocytes, SYBR Green DNA, 72 h; series mostly up to 28.7 µM
# P93_24 = test system: P93_24
# Summary of the method: (§1)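 Each compound contacts P. falciparum-infected red blood cells for 72 h at 37 C; lysis buffer (Tris, EDTA, saponin, Triton X, SYBR Green I) is added and fluorescence measured next morning; values normalized to controls.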
# P94_40 = test system: P94_40
# Summary of the method: as §1
# PAD = test system: PAD
# Summary of the method: as §1
# PC15 = test system: PC15
# Summary of the method: as §1
# PC26 = test system: PC26
# Summary of the method: as §1
# PC49 = test system: PC49
# Summary of the method: as §1
# SC27B = test system: SC27B
# Summary of the method: as §1
# TAB109 = test system: TAB109
# Summary of the method: as §1
# TAB113 = test system: TAB113
# Summary of the method: as §1
# TAB165 = test system: TAB165
# Summary of the method: as §1
# Potency means the concentration at half of the fitted maximal effect.
Compound,Potency (P93_24),Potency (P94_40),Potency (PAD),Potency (PC15),Potency (PC26),Potency (PC49),Potency (SC27B),Potency (TAB109),Potency (TAB113),Potency (TAB165)
O=C(O)c1cccnc1Nc1cccc(C(F)(F)F)c1,inactive,inactive,inactive,inactive,inactive,inactive,inactive,inactive,inactive,inactive
Nc1ccc(S(N)(=O)=O)cc1,inactive,inactive,inactive,inactive,inactive,inactive,inactive,inactive,inactive,inactive
Clc1ccc(C(Cn2ccnc2)OCc2ccsc2Cl)c(Cl)c1 (configuration not stated),2240 nM (active),4470 nM (active),1000 nM (active),4470 nM (active),3380 nM (active),4470 nM (active),2000 nM (active),5010 nM (active),4470 nM (active),1000 nM (active)
C[C@H](Cn1cnc2c(N)ncnc21)OCP(=O)(O)O,inactive,inactive,inactive,inactive,inactive,inactive,inactive,inactive,inactive,inactive
CCCCCCCCCCCCCCCCCCCCCCO,inactive,inactive,inactive,inactive,inactive,inactive,inactive,inactive,inactive,inactive
CCC1=C(C)CN(C(=O)NCCc2ccc(S(=O)(=O)NC(=O)NC3CCC(C)CC3)cc2)C1=O (configuration not stated),inactive,inactive,inactive,inactive,inactive,inactive,inactive,inactive,inactive,inactive
C[Se]CCC(N)C(=O)O (configuration not stated),inactive,inactive,inactive,inactive,inactive,inactive,inactive,inactive,inactive,inactive
Cc1cccc(C)c1OCC(=O)N[C@@H](Cc1ccccc1)[C@@H](O)C[C@H](Cc1ccccc1)NC(=O)[C@H](C(C)C)N1CCCNC1=O,1120 nM (active),2510 nM (active),891 nM (active),3980 nM (active),1900 nM (active),2000 nM (active),1120 nM (active),2820 nM (active),1780 nM (active),1000 nM (active)
O=C(O)c1cc(=O)c2c(OCC(O)COc3cccc4oc(C(=O)O)cc(=O)c34)cccc2o1,inactive,inactive,inactive,inactive,inactive,inactive,inactive,inactive,inactive,inactive
COC(=O)[C@H](Cc1ccccc1)NC(=O)[C@@H](N)CC(=O)O (H-Asp-Phe-OMe),inactive,inactive,inactive,inactive,inactive,inactive,inactive,inactive,inactive,inactive
CCOc1cc(CC(=O)N[C@@H](CC(C)C)c2ccccc2N2CCCCC2)ccc1C(=O)O,inactive,inactive,inactive,inactive,inactive,inactive,inactive,inactive,inactive,inactive
O=C(O)CCNC(=O)c1ccc(N=Nc2ccc(O)c(C(=O)O)c2)cc1,inactive,inactive,inactive,inactive,inactive,inactive,inactive,inactive,inactive,inactive
N[C@@H](Cc1cc(I)c(Oc2cc(I)c(O)c(I)c2)c(I)c1)C(=O)O,inactive,inactive,inactive,inactive,inactive,inactive,inactive,inactive,inactive,inactive
C=CCc1cc(OC)c(O)c(C(=O)NCCO)c1,inactive,inactive,inactive,inactive,inactive,inactive,inactive,inactive,inactive,inactive
CN1C(C(=O)Nc2ccccn2)=C(O)c2sccc2S1(=O)=O,inactive,inactive,inactive,inactive,inactive,inactive,inactive,inactive,inactive,inactive
COc1cc2c(cc1OC)C1CC(=O)C(CC(C)C)CN1CC2 (configuration not stated),inactive,inactive,inactive,inactive,inactive,inactive,inactive,inactive,inactive,inactive
Nc1cc(C(Cl)=C(Cl)Cl)c(S(N)(=O)=O)cc1S(N)(=O)=O,inactive,inactive,inactive,inactive,inactive,inactive,inactive,inactive,inactive,inactive
N=C(N=C(N)N)N1CCOCC1,inactive,inactive,inactive,inactive,inactive,inactive,inactive,inactive,inactive,–

Compound,Potency (P93_24),Potency (P94_40),Potency (PAD),Potency (PC15),Potency (PC26),Potency (PC49),Potency (SC27B),Potency (TAB109),Potency (TAB113),Potency (TAB165)
O=c1oc2cc(O)ccc2s1,inactive,inactive,inactive,inactive,inactive,inactive,inactive,inactive,inactive,inactive
Cc1c(OCC(F)(F)F)ccnc1CS(=O)c1nc2ccccc2[nH]1 (configuration not stated),inactive,inactive,inactive,inactive,inactive,inactive,inactive,inactive,inactive,inactive
CCOC(=O)c1c(C)n(C)c2ccc(O)cc12,inactive,inactive,inactive,inactive,inactive,inactive,inactive,inactive,inactive,inactive
Cc1ccc(C)c(OCCCC(C)(C)C(=O)O)c1,inactive,inactive,inactive,inactive,inactive,inactive,inactive,inactive,inactive,inactive
CCCOc1ccc2nc(NC(=O)OC)[nH]c2c1,inactive,inactive,inactive,inactive,inactive,inactive,inactive,inactive,inactive,inactive
CCN(CC)CCOc1ccc(Cc2ccccc2)cc1,inactive,inactive,inactive,inactive,inactive,inactive,inactive,inactive,inactive,inactive
COc1ccc(C2(C#N)CCC(C(=O)O)CC2)cc1OC1CCCC1 (configuration not stated),inactive,inactive,inactive,inactive,inactive,inactive,inactive,inactive,inactive,inactive
CC1(C)CCC(C)(C)c2cc(NC(=O)c3ccc(C(=O)O)cc3)ccc21,inactive,inactive,inactive,inactive,inactive,inactive,inactive,inactive,inactive,inactive
CS(=O)(=O)OCCCCOS(C)(=O)=O,inactive,inactive,inactive,inactive,inactive,inactive,inactive,inactive,inactive,inactive
Cc1cc2cc3c(C)cc(=O)oc3c(C)c2o1,inactive,inactive,inactive,inactive,inactive,inactive,inactive,inactive,inactive,inactive
Oc1ccc(OCc2ccccc2)cc1,inactive,inactive,inactive,inactive,inactive,inactive,inactive,inactive,inactive,inactive
O=C(CS(=O)Cc1ccco1)NCC=CCOc1cc(CN2CCCCC2)ccn1 (configuration not stated),inactive,inactive,inactive,inactive,inactive,inactive,inactive,–,inactive,inactive
C=C(c1ccc(C(=O)O)cc1)c1cc2c(cc1C)C(C)(C)CCC2(C)C,inactive,inactive,inactive,inactive,inactive,inactive,inactive,inactive,inactive,inactive
CCCc1cc(=O)[nH]c(=S)[nH]1,inactive,inactive,inactive,inactive,inactive,inactive,inactive,inactive,inactive,inactive
Cc1nc2n(c(=O)c1CCN1CCC(c3noc4cc(F)ccc34)CC1)CCCC2,inactive,inactive,inactive,inactive,inactive,inactive,inactive,inactive,inactive,inactive
CCc1nc(N)nc(N)c1-c1ccc(Cl)cc1,inactive,inactive,inactive,inactive,–,inactive,inactive,inactive,inactive,178 nM (active)
Cn1c(NCCN(CCO)CCCc2ccc([N+](=O)[O-])cc2)cc(=O)n(C)c1=O,inactive,inactive,inactive,inactive,inactive,inactive,inactive,inactive,inactive,inactive
COc1cc(OC)c(C(=O)CCCN2CCCC2)c(OC)c1,inactive,inactive,inactive,inactive,inactive,inactive,inactive,inactive,inactive,inactive
